Source: PubChem BioAssay (NCATS)
Values joined by “and” are separate entries in the source; they are usually repeats but may differ in a detail not shown here. Identical values can stand only once. Records with an inconclusive call do not appear. Active and inactive are the calls of the source. Unless noted, calls come from the whole dose curve; as a rule, active = well fitted cell-killing curve with a large enough effect; inconclusive = small, poorly fitted or top-dose-only effect; inactive = flat fitted curve, though single readings scatter.

Assays:
[1] = Cell Viability - LYMP2-025 (AID 976);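 note: series mostly up to about 92 µM; plate controls were DMSO only for no effect and tetraoctylammonium bromide control for full effect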
Summary of the method: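 Acute cytotoxicity is scored as a concentration-dependent fall in intracellular ATP, measured by luciferase luminescence, in human lymphoblastoid LYMP2-025 cells exposed to compound for 24 hours at 37 C. AC50 values come from standard Hill fits.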

[2] = Cell Viability - LYMP2-002 (AID 977);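 note: series mostly up to about 92 µM; compound exposure lasted 24 h at 37 °C; plate controls were DMSO only for no effect and 92 µM tetraoctylammonium bromide for full effect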
Summary of the method: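 Human lymphoblastoid cells, 2500/well, complete medium; 5 h 37 C settle; compound 24 h 37 C; CellTiter-Glo, 30 min RT; luminescence. Decrease in ATP = cytotoxicity; AC50 via Hill equation.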

[3] = Cell Viability - LYMP2-006 (AID 978); note: series mostly up to about 92 µM; % is set by controls: 0 for no effect and ±100 for the full control effect; nearly all actives have a fitted effect of over 60% in size
Summary of the method: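 Human lymphoblastoid cells (LYMP2-006), 2500/well in complete medium, were treated with compound for 24 hr at 37 C. Cellular ATP was read by CellTiter-Glo luminescence after 30 min, and AC50 values came from Hill-equation fits of concentration-response data.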

[4] = Cell Viability - LYMP2-007 (AID 979);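 note: cells exposed to compound for 24 h before reading; 0% = DMSO only and the negative end = 92 µM tetraoctylammonium bromide; nearly all actives have a fitted effect of over 60% in size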
Summary of the method: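 Cells are seeded at 2500 per well and rested 5 hr. Compounds are then added over a concentration series for 24 hr at 37 C. CellTiter-Glo is added for 30 min at room temperature before luminescence reading.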

[5] = Cell Viability - LYMP2-008 (AID 980); note: % is set by controls: 0 for no effect and ±100 for the full control effect; nearly all actives have a fitted effect of over 60% in size
Summary of the method: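 Cells seeded at 2500/well and rested 5 hr at 37 C; compounds added over a concentration range and incubated 24 hr at 37 C; CellTiter-Glo added, 30 min at room temperature; luminescence read and AC50 fitted with Hill model.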

[6] = Cell Viability - LYMP2-012 (AID 982);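 note: cellular ATP by luciferase luminescence where a drop means cytotoxicity; cells exposed to compound for one day before reading; 0% = DMSO only and full loss = 92 µM tetraoctylammonium bromide; nearly all actives have a fitted effect of over 55% in size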
[7] = Cell Viability - LYMP2-016 (AID 984); note: % is set by controls: 0 for no effect and ±100 for the full control effect; nearly all actives have a fitted effect of over 55% in size
Summary of the method: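 Human lymphoblastoid LYMP2-016 cells, 2500 per well, treated with compounds for 24 h at 37 C. Viability read as intracellular ATP by CellTiter-Glo luminescence after 30 min at room temperature; AC50 from Hill fits of concentration-response.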

[8] = Cell Viability - LYMP2-018 (AID 985);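 note: compound exposure lasted 24 hr at 37 °C; plate controls were DMSO only for no effect and tetraoctylammonium bromide at 92 µM for full effect; nearly all actives have a fitted effect of over 50% in size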
Summary of the method: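 Seed 2500 lymphoblastoid cells per well, incubate 5 hr at 37 C, add compound and incubate 24 hr at 37 C, add CellTiter-Glo, wait 30 min at room temperature, then read luminescence.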

[9] = Cell Viability - LYMP2-020 (AID 986);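 note: series mostly up to about 92 µM; plate controls were DMSO only for no effect and tetraoctylammonium bromide at 92 µM for full effect; nearly all actives have a fitted effect of over 55% in size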
Summary of the method: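 Seed 2500 cells per well and incubate 5 hr at 37 C. Add compounds at a concentration series and incubate 24 hr at 37 C. Add CellTiter-Glo, wait 30 min at RT, read luminescence, and fit a Hill curve for AC50.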

[10] = Cell Viability - LYMP2-022 (AID 987);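 note: 0% = DMSO alone and full effect = tetraoctylammonium bromide at 92 µM; nearly all actives have a fitted effect of over 55% in size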
Summary of the method: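 Cells were seeded at 2500 per well, rested 5 hr at 37 C, and treated with titrated compounds for 24 hr at 37 C. Cellular ATP was then quantified by luciferase luminescence, and AC50 values were derived from Hill-modelled concentration-response curves.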

[11] = Cell Viability - LYMP2-024 (AID 988);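 note: plate controls were DMSO only for no effect and 92 µM tetraoctylammonium bromide for full effect; nearly all actives have a fitted effect of over 60% in size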
Summary of the method: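 qHTS cytotoxicity, human lymphoblastoid line, complete medium; 24 h cpd treatment, 37 C; CellTiter-Glo ATP luminescence readout; tetraoctylammonium bromide positive control; AC50 via Hill fit.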

[12] = Cell Viability - LYMP2-026 (AID 989); note: % is set by controls: 0 for no effect and ±100 for the full control effect; nearly all actives have a fitted effect of over 50% in size
Summary of the method: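 Cells are seeded at 2500 per well and held 5 hr at 37 C. Compounds are added in concentration series for 24 hr, then CellTiter-Glo reagent is applied and luminescence read.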

[13] = Cell Viability - LYMP1-002 - Assay at 24 hr (AID 993); note: % is set by controls: 0 for no effect and ±100 for the full control effect
Summary of the method: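 Acute toxicity is measured as concentration-dependent loss of cellular ATP in a human lymphoblastoid line (Coriell LYMP1-002) after 24 h treatment in complete medium. ATP is quantified by luciferase luminescence and AC50 derived by Hill modelling.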

[14] = Cell Viability - LYMP1-002 - Assay at 40 hr (AID 994)
Summary of the method: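 Cells are plated at 2500 per well and rested 5 hr at 37 C. Compounds are added and incubated 40 hr at 37 C. CellTiter-Glo reagent is added for 30 min at room temperature before luminescence is read.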

[15] = qHTS Assay for Identification of Small Molecule Inducers of Hypoxia Response (AID 2120; active = well fitted curve in the direction sought with a large enough effect in the signal ratio, with a control signal flat, not every such curve was filed as active; the % refers to the signal ratio; note: 0% is about no effect)
Summary of the method: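 Cell-based qHTS for reporter induction: hypoxia response element controlled beta-lactamase in ME-180 cells. Compounds incubated 17 h at 37 degrees C; activity from blue/green (460/530 nm) ratio, inducers ranked by AC50.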

[16] = molecular target: Estrogen receptor (Homo sapiens) (UniProt P03372); assay: qHTS assay for small molecule antagonists of estrogen receptor alpha signaling (AID 588513; active = well fitted curve in the direction sought with a large enough effect in the signal ratio, with a control signal flat, not every such curve was filed as active; the % refers to the signal ratio; note: % is set by controls: 0 for no effect and ±100 for the full control effect)
Summary of the method: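 ER-alpha-UAS-bla GripTite HEK 293 cells in 2% charcoal/dextran-treated FBS medium; compounds titrated (1:2, duplicate), then stimulated with 0.5 nM 17-beta-estradiol for 18 h at 37C. CCF4 beta-lactamase fluorescence; Hill-fit IC50 and efficacy.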

[17] = molecular target: Estrogen receptor (Homo sapiens) (UniProt P03372); assay: qHTS assay for small molecule agonists of estrogen receptor alpha signaling (AID 588514; calls by dose curve;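 note: 0% = vehicle only and 100% = reference agonist; nearly all actives have a fitted effect of over 70% in size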)
Summary of the method: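 Efficacy is expressed against 20 nM 17-beta-estradiol (100%) and DMSO basal (0%); EC50 from Hill equation. Assay: beta-lactamase reporter in ER-alpha-UAS-bla HEK 293 cells, 18 h compound incubation, CCF4 detection.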

[18] = molecular target: Glucocorticoid receptor (Homo sapiens) (UniProt P04150); assay: qHTS assay for small molecule agonists of glucocorticoid receptor signaling (AID 588532; active = well fitted curve in the direction sought with a large enough effect in the signal ratio, with a control signal flat; the % refers to the signal ratio;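 note: 100% = dexamethasone at 0.1 µM and 0% = DMSO only wells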); details: HeLa MMTV-bla, beta-lactamase ratio, agonist, 18 h; hits give high values; percent of dexamethasone control, DMSO zero
Summary of the method: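 HeLa GRE-bla reporter cells; 18 h compound exposure at 37 C; 2 h CCF4 loading at room temperature; fluorescence at 460 and 530 nm; EC50 by Hill equation.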

[19] = molecular target: Glucocorticoid receptor (Homo sapiens) (UniProt P04150); assay: qHTS assay for small molecule antagonists of glucocorticoid receptor signaling (AID 588533; active = well fitted inhibition curve with a large enough effect in the signal ratio, with a control signal flat, not every such curve was filed as active; the % refers to the signal ratio; note: % is set by controls: 0 for no effect and ±100 for the full control effect)
Summary of the method: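 Antagonist-mode qHTS: compound titrations added to GRE-bla HeLa cells, then dexamethasone 2 nM final; 18 h, 37 C. CCF4 FRET fluorescence normalized to dexamethasone and DMSO; IC50 from Hill fit.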

[20] = molecular target: Peroxisome proliferator-activated receptor gamma (Homo sapiens) (UniProt P37231); assay: qHTS assay for small molecule agonists of peroxisome proliferator-activated receptor gamma signaling (AID 588536; active = well fitted curve in the direction sought with a large enough effect in the signal ratio, with a control signal flat, not every such curve was filed as active; the % refers to the signal ratio;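 note: 0% = DMSO basal wells and 100% = rosiglitazone at 2 µM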)
Summary of the method: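 Using GeneBLAzer HEK293 cells, response was quantified by CCF4 fluorescence and normalized between basal DMSO (0%) and rosiglitazone 2 uM (100%); curves yielded half-maximal stimulation concentration and efficacy.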

[21] = molecular target: Peroxisome proliferator-activated receptor gamma (Homo sapiens) (UniProt P37231); assay: qHTS assay for small molecule antagonists of peroxisome proliferator-activated receptor gamma signaling (AID 588537; active = well fitted inhibition curve with a large enough effect in the signal ratio, with a control signal flat, not every such curve was filed as active; the % refers to the signal ratio;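 note: reporter cells co-stimulated with 50 nM rosiglitazone agonist during compound treatment; % of control where 0% means no effect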)
Summary of the method: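 Fluorescence at 460 and 530 nm (405 nm excitation) reported beta-lactamase cleavage of CCF4 after 2 h room-temperature loading. HEK293 reporter cells in 1% charcoal/dextran-treated FBS had received compound and rosiglitazone for 16 h.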

[22] = molecular target: Vitamin D3 receptor (Homo sapiens) (UniProt P11473); assay: qHTS assay for small molecule antagonists of vitamin D receptor signaling (AID 588541; calls by dose curve;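 note: receptor activated by calcitriol during compound treatment; series mostly up to about 77 µM; % is set by controls: 0 for no effect and ±100 for the full control effect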)
Summary of the method: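 VDR-UAS-bla HEK293T cells in 2% charcoal-stripped FBS were stimulated with 1-alpha,25-dihydroxyvitamin D3 (3 nM final) plus compound for 16 h at 37 C. The beta-lactamase CCF4 readout was normalized to 50 nM agonist and DMSO, and Hill fits gave IC50.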

[23] = molecular target: Vitamin D3 receptor (Homo sapiens) (UniProt P11473); assay: qHTS assay for small molecule agonists of vitamin D receptor signaling (AID 588543; calls by dose curve;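 note: 0% = DMSO basal and 100% = reference agonist control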)
Summary of the method: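 VDR-UAS-bla HEK293T cells, 2000/well, 2% charcoal-stripped FBS; compound titration 16 h at 37 C; CCF4 beta-lactamase ratio read. Normalized to 50 nM 1-alpha,25-dihydroxyvitamin D3 (100%) and DMSO; Hill fit gives EC50, efficacy.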

Glucocorticoid receptor (Homo sapiens), sequence (P04150 whole entry, looked up): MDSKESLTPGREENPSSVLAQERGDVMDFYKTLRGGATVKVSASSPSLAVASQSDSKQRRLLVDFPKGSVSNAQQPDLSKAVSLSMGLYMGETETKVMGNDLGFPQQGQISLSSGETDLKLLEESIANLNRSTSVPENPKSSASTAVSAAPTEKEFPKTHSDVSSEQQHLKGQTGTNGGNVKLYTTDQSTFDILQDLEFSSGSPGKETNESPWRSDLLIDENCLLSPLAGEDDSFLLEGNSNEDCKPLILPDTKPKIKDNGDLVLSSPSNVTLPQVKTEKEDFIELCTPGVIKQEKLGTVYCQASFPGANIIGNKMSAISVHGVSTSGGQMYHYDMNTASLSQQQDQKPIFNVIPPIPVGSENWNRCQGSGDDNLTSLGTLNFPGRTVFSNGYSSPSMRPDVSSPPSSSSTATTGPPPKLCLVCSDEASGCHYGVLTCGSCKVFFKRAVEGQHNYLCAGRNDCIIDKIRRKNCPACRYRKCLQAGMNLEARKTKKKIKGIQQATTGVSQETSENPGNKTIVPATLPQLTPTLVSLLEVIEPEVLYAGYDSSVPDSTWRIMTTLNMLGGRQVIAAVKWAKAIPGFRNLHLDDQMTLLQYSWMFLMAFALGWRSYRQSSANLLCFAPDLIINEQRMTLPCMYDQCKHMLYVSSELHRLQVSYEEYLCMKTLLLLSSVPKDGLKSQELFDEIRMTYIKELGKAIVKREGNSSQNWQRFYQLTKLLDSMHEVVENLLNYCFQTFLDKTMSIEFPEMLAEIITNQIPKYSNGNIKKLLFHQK
Vitamin D3 receptor (Homo sapiens), sequence (P11473 whole entry, looked up): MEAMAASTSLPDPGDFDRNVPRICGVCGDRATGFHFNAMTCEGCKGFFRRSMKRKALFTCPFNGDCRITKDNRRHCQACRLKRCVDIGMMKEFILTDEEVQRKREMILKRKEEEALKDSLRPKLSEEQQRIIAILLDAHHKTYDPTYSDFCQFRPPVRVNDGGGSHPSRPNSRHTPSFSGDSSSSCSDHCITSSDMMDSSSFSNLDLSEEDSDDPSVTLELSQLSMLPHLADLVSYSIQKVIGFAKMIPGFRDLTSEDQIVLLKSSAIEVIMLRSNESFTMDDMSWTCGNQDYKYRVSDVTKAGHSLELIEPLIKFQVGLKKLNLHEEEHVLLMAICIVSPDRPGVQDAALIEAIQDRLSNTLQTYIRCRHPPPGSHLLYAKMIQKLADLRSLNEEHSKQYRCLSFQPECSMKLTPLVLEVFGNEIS
Estrogen receptor (Homo sapiens), sequence (P03372 whole entry, looked up): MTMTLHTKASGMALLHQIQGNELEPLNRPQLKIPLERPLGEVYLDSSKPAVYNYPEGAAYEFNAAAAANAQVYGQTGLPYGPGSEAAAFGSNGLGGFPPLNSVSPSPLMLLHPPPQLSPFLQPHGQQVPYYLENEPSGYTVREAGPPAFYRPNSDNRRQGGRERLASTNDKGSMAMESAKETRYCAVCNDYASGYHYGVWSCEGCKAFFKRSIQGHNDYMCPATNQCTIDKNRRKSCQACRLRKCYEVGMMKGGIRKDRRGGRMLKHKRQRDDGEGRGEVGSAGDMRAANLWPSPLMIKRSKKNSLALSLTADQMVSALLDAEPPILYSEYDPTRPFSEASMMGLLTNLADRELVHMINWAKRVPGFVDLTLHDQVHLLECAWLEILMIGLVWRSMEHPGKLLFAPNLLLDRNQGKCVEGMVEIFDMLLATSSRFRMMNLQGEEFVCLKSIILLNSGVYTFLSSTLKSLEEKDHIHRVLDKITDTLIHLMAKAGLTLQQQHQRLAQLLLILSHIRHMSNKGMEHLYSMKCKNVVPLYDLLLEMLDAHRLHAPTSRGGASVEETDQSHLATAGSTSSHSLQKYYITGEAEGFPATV
Peroxisome proliferator-activated receptor gamma (Homo sapiens), sequence (P37231 whole entry, looked up): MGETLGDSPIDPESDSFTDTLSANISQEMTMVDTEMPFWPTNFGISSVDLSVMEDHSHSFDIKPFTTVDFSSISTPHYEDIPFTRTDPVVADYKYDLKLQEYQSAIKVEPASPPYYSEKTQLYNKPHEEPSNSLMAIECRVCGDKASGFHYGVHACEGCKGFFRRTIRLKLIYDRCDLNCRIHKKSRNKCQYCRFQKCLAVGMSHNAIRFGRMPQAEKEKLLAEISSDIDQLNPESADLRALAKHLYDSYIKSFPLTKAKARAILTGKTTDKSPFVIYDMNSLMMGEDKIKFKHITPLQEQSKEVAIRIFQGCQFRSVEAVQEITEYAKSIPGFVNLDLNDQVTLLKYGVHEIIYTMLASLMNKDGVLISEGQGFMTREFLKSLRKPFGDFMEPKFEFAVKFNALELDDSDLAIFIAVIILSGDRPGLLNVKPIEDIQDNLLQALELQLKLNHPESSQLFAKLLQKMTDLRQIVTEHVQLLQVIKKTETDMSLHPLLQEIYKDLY

CCCCOC(=O)c1ccccc1C(=O)OCCCC
inactive: Potency [1] | Potency [2] | Potency [3] | Potency [4] | Potency [5] | Potency [6] | Potency [7] | Potency [8] | Potency [9] | Potency [10] | Potency [11] | Potency [12] | Potency [13] | Potency [14] | outcome [15] | Potency [16] | Potency [17] | activation [18] -1.41% and -0.473% | Potency [19] | outcome [20] | Potency [21] | outcome [22] | outcome [23]
